Experimental findings from article PMC7826789 (International Journal of Molecular Sciences, 2021) are described below.

SMILES strings stand for the structures.

One experiment concerns PRKD1.
`Cc1cccc(-c2cc(Nc3ccncc3)c3ccccc3n2)n1` [GSK223675]: the Kinases covered entry is listed as “PRKD1”.
Still for that read-out and setting: for `COc1ccc2nc(-c3cccc(C)n3)nc(Nc3ccncc3)c2c1` [GSK204919] the value was “PRKD1”.
The same measure, in the same setting: with `Cc1cccc(-c2nc(Nc3ccncc3)c3ccccc3n2)n1` [GW855857] the entry was “PRKD1”; with `C[C@@H]1CCNC(=O)c2cc3ccc(C(=O)Nc4nc5ccccc5n4CCCN(C)C)cc3n21` [BI00645435], “PRKD1”.

In another experiment the test system is RAF1.
For the molecule `CN(C)CCOc1ccc(-c2nc(-c3ccc4c(c3)CC/C4=N\O)c(-c3ccncc3)[nH]2)cc1` [SB-590885], the Kinases covered result is reported as “RAF1”.
The same measure, in the same setting: for `CCCS(=O)(=O)Nc1ccc(F)c(-n2cc(-c3cncc(OC)c3)nn2)c1F` [BI00865461] the value was “RAF1”; for `O=C1Nc2ccc(C(=O)c3ccco3)cc2C1=Cc1cc(Cl)c(O)c(Cl)c1` [GW406108X], “RAF1”.

The test system of another experiment is RET.
With `Cl.O=C(Nc1ccc(Oc2ccc3[nH]c(NC(=O)c4ccccc4)nc3c2)cc1)Nc1cc(C(F)(F)F)ccc1F` [GW709042A], the Kinases covered entry is “RET”.
In the case of `COc1cc2ncnc(Nc3cccc(Cl)c3F)c2cc1O[C@H]1CC[C@H]([C@@H]2NCCNC2=O)CC1` [BI00133844], the Kinases covered result is on record as “RET”.
`COc1cc2c(cc1OC)C(=C(Nc1ccccc1)c1cccc(CN)c1)C(=O)N2` [BIBF0846CL]: the Kinases covered entry is given as “RET”.

The next experiment deals with RIPK1.
With `Cc1cccc(CC(=O)N2CCc3c2ccc(-c2cn(C)c4ncnc(N)c24)c3F)n1` [GSK2656157], the Kinases covered result is on record as “RIPK1”.
Same read-out and setting: for `Cn1cc(-c2ccc3c(c2)CCN3C(=O)Cc2cccc(C(F)(F)F)c2)c2c(N)ncnc21` [GSK2606414] the value was “RIPK1”; for `CN1C(=O)[C@@H](NC(=O)c2cc(Cc3ccccc3)on2)COc2ccccc21` [GSK481], “RIPK1”.

A further experiment concerns RIPK2.
`CC(C)(C)S(=O)(=O)c1ccc2nccc(Nc3n[nH]c4ccc(F)cc34)c2c1` [GSK583]: the Kinases covered entry is “RIPK2”.
Still for that read-out and setting: for `COc1cc(-c2cncc(-c3cnn(C4CCNCC4)c3)c2)cc(OC)c1OC` [K05908] the value was “RIPK2”.
On the same count and under the same terms, for `CN(C)CCOc1ccc(-c2nc(-c3ccc4c(c3)CC/C4=N\O)c(-c3ccncc3)[nH]2)cc1` [SB-590885] the value was “RIPK2”.
